13 compounds from PubChem BioAssay (NCATS) can be followed below.

Assay [1] can be described thus: HPAF-II Cancer Cell Toxicity qHTS against the NCATS CANVASS Library (AID 1347346). Also: nearly all actives have a fitted effect of over 55% in size. Also: potency is read from the fitted curve at half-maximal effect. Put shortly:
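Luminescence from CellTiter-Glo, added after 72 h compound exposure and a 15 min room-temperature incubation, served as the viability readout. HPAF-II cells (1000/well) received an 11-point concentration series.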
(qHTS replaces the single test concentration by a dilution series.)

Assay [2] in a line: A2780 Cisplatin Sensitive Ovarian Cancer Cell Toxicity qHTS against the NCATS CANVASS Library (AID 1347353). Also: nearly all actives have a fitted effect of over 60% in size. Also: potency is read from the fitted curve at half-maximal effect. Summed up:
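Luminescent ATP content (ATPLite, 10 min at room temperature) served as the read-out after cells had been exposed to compounds for 72 hours at 37 °C. Dosing followed an 11-point concentration series.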

Assay [3] in a line: SDT Cancer Cell Toxicity qHTS against the NCATS CANVASS Library (AID 1347365). Also: nearly all actives have a fitted effect of over 60% in size. Also: potency is read from the fitted curve at half-maximal effect. Put shortly: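 qHTS, SDT dog glioma line, 500 cells/well; cpds 11 pts; 72 hr, 37C, 5% CO2; CellTiterGlo ATP luminescence.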
A short description of assay [4]: qHTS for ATAD5 Antagonist screened against the NCATS CANVASS Library (AID 1347370). Also: nearly all actives have a fitted effect of over 65% in size. Also: potency is read from the fitted curve at half-maximal effect. Summed up:
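HEK293T cells with stably integrated ATAD5-luciferase reporter, 2000/well, 5 h attachment; compounds plus 10 µM 5-fluorouridine, 16 h at 37 °C. Luciferase luminescence read, with CellTiter-Fluor viability read first.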

Assay [5] in a line: qHTS for Hypoxia signaling pathway (HIF-1) antagonists against the NCATS CANVASS Library (AID 1347374). Also: nearly all actives have a fitted effect of over 60% in size. Also: potency is read from the fitted curve at half-maximal effect. Summed up: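 HRE-bla ME-180 cells in medium with 0.5% dialyzed FBS received compounds (11-point series) plus CoCl2 (60 uM addition stock) for 17 hrs at 37C. Beta-lactamase activity read with CCF4 (405 nm ex, 460/530 nm em); CellTiter-Glo viability measured in same wells.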

Assay [6] can be described thus: qHTS for Inflammasome Signaling Inhibitors: IL-1-beta AlphaLISA screen against the NCATS CANVASS Library (AID 1347379).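 Also: human THP-1 cells primed with LPS then triggered with ATP.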 Put shortly:
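THP-1 cells pretreated 1 hr with compound (up to 57.5 uM final), then stimulated with LPS (250 ng/mL final) and ATP (1.25 mM final). Secreted IL-1B measured by AlphaLISA after 16 hr; glyburide as positive control.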

Assay [7] can be described thus: qHTS for Activators of p53 Stress Response Pathway screened against the NCATS CANVASS Library (AID 1347388). Put shortly: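 p53RE-bla HCT-116 cells (4000/well) were pre-incubated for 5 h, then treated with compound (11 points) for 16 h at 37C. After 2 h with CCF4, the 460/530 nm ratio gave reporter activation; CellTiter-Glo measured viability.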
Assay [8] can be described thus: qHTS assay for small molecule disruptors of mitochondrial membrane potential screened against the NCATS CANVASS Library (AID 1347389). Also: nearly all actives have a fitted effect of over 60% in size. Also: potency is read from the fitted curve at half-maximal effect. Put shortly:
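HepG2, 2,000 cells/well, attached overnight; compound 1 hr, 37C, 5% CO2; Mito-MPS dye 30 min, 37C; fluorescence 535 nm (monomer) and 590 nm (aggregate); decreased 590/535 ratio = depolarization.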

Assay [9] can be described thus: Secretion counterscreen for inhibitors of the SERCaMP assay screened against the NCATS CANVASS Library (AID 1347390).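 Also: light from luciferase secreted into medium read as a measure of general secretion.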 Also: potency is read from the fitted curve at half-maximal effect. Put shortly: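 SH-SY5Y cells expressing constitutively secreted GLuc, 1000 cells/well, attached 4 h at 37C, then exposed to compounds (0.001 - 77 uM, 11-pnt series) for 20 h. Coelenterazine added; luminescence read to flag secretory-pathway interferers.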
Background: A counterscreen serves to expose hits that act by an unwanted route or on another target.

A short description of assay [10]: Vero-766 cells viability qHTS against the NCATS CANVASS Library: Counterscreen for Zika virus inhibition assay (AID 1347394). Also: nearly all actives have a fitted effect of over 60% in size. Also: potency is read from the fitted curve at half-maximal effect. Put shortly:
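Uninfected Vero 766 (African green monkey) cells, 1000/well, attached overnight, then exposed 72 h at 37C to compounds (11-point qHTS). Viability read by CellTiter-Glo luminescence; media-only wells served as 100% inhibition.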

Inconclusive results are not listed. Calls of active or inactive are those of the source. Calls follow the shape of the dose curve; as a rule, active = well fitted curve in the direction sought with a large enough effect; inconclusive = small, poorly fitted or top-dose-only effect, or another doubt; inactive = no such curve, though single readings can be large; an effect the other way counts as inactive or inconclusive. Starred links: 1 amine or outer side, 2 acyl side, 3 side chain; linkers in the order of their positions; H or OH if unused. Positions of bridges follow the written chain, without caps; N, C: chain ends. Non-standard residues stand in square brackets, D forms with d. Residues, ends and D or L forms follow the SMILES beside them. ξ: configuration not given here. *: point of attachment. X3 = C[C@@H](Oc1ccc([C@H](N[*:1])C(=O)[*:2])cc1)[C@]1(/C=C\C(=O)[*:3])CO1; d(aIle) = CC[C@H](C)[C@@H](N)C(=O)O; X2 = CC(C)[C@@H](O)C(C)C(=O)*; ξNMeF = CNC(Cc1ccccc1)C(=O)O; ξT = CC(O)C(N)C(=O)O; ξS = NC(CO)C(=O)O

As to `CO[C@H]1[C@H](O[C@H]2CC[C@]3(C=O)[C@H]4CC[C@]5(C)[C@@H](C6=CC(=O)OC6)CC[C@]5(O)[C@@H]4CC[C@]3(O)C2)O[C@H](C)[C@H](O)[C@@H]1OC`, the Potency was 0.335 µM (active) in assay [1]; 0.209 µM (active) in [2]; 0.148 µM (active) in [3]; 0.132 µM (active) in assay [4]; 0.0838 µM (active) in assay [5]; 0.685 µM (active) in [6]. Besides, the Potency in [9] is 0.767 µM (active); in [10], 0.741 µM (active). For the same compound, the Potency result in assay [7] and in assay [8] was “inactive” throughout.

`CC[C@]12C=CCN3CC[C@]4(C(=C(C(=O)OC)C1)Nc1ccccc14)[C@@H]32`: the Potency entry in assay [1], in assay [2], in assay [5], in [7], in [8] and in assay [9] was “inactive” in each case. For the same compound, the Potency result in assay [10] was “inactive”.

For `c1ccc2nc3c(cc2c1)[nH]c1ccccc13`, the Potency result in assay [1], in assay [4], in [5], in [6], in assay [7] and in assay [9] was “inactive” throughout. Also, the Potency entry in [10] is “inactive”. The Potency in assay [8] was 16.6 µM (active).

On to `C/C=C1/CN2CC[C@]34C(=C(C(=O)OC)[C@H]1C[C@H]23)Nc1ccccc14`, for which the Potency in [3] was 0.662 µM (active). In addition, the Potency result in [5], in [7], in assay [8], in assay [9] and in assay [10] was “inactive” throughout.

As for `CO[C@@H](/C=C/CC/C=C/C(=O)O)[C@@H](O)[C@H](C)/C=C(\C)[C@H](O)[C@H](C)C(=O)CCCC1CC(=O)NC(=O)C1`, the Potency entry in assay [1], in [2], in [3], in assay [4], in assay [5] and in assay [6] was “inactive” in each case. The Potency result in assay [7], in assay [8], in assay [9] and in [10] was “inactive” in each case.

For `C=C[C@]12C=CCN3CC[C@@]4(c5ccccc5NC(=O)[C@@H]4C1)[C@@H]32`, the Potency result in assay [1], in assay [2], in [3], in assay [4], in assay [5] and in assay [6] was “inactive” in each case. The Potency entry in assay [7], in assay [8], in assay [9] and in [10] was “inactive” throughout.

`CC(C)CC1C(=O)O[C@H](C(C)C)C(=O)N(C)C(CC(C)C)C(=O)O[C@@H](C(C)C)C(=O)N(C)C(CC(C)C)C(=O)O[C@H](C(C)C)C(=O)N(C)C(CC(C)C)C(=O)O[C@@H](C(C)C)C(=O)N1C` (some centres undefined): the Potency was 5.95 µM (active) in assay [1], 5.26 µM (active) in assay [2], 7.41 µM (active) in [8] and 11.7 µM (active) in [10]. Besides, the Potency entry in [6] and in [7] was “inactive” in each case.

In the case of `C1=C2CCCN[C@H]2C2CC1[C@H]1CCCCN1C2` (some centres undefined), the Potency entry in assay [1], in [2], in assay [4], in assay [5], in assay [6] and in assay [7] was “inactive” each time. The Potency entry in assay [8], in assay [9] and in assay [10] was “inactive” each time.

Regarding `C=C[C@H]1CN2CCc3c([nH]c4cccc(OC)c34)[C@@H]2C[C@@H]1/C(=C\OC)C(=O)OC`, the Potency result in assay [1], in assay [4], in assay [5], in [6], in assay [7] and in assay [10] was “inactive” in each case. Further, the Potency in assay [2] is 20.9 µM (active); in assay [3], 16.6 µM (active).

`C[C@]12CC(O)C3[C@@H](CC[C@@H]4C[C@@H](O)CC[C@]34CO)[C@@]1(O)CC[C@@H]2C1=CC(=O)OC1` (some centres undefined): the Potency in [1] was 10.6 µM (active); in [2], 7.43 µM (active); in assay [3] it was 2.64 µM (active); in assay [4], 13.2 µM (active); in assay [5], 2.98 µM (active); in assay [6], 12.2 µM (active). The Potency entry in assay [7] and in [8] was “inactive” each time.

Take `CCCCC1CC[C@H]2CCCC(CCC)N12` (some centres undefined): the Potency result in assay [1], in assay [3], in [4], in [5], in assay [6] and in assay [7] was “inactive” in each case. Also, the Potency entry in assay [8], in assay [9] and in assay [10] was “inactive” in each case.

For the compound `CC[C@H](C)[C@H]1NC(=O)[C@@H](NC(=O)C(C)[C@H](O)C(C)C)[C@@H](C)OC(=O)C2COC(=O)CNC(=O)/C=C\[C@]3(CO3)[C@@H](C)Oc3ccc(cc3)[C@H](NC1=O)C(=O)N(C)C(Cc1ccccc1)C(=O)NC(C(C)O)C(=O)N2` (some centres undefined) (X2-T[d(aIle)][X3][ξNMeF][ξT][ξS]; ester 1-C; linker 3-6 via G), the Potency result in assay [1], in assay [2], in assay [4], in assay [5], in assay [6] and in [7] was “inactive” throughout. The Potency entry in assay [8] and in assay [10] was “inactive” throughout.

Take `C=CC(C)(C)[C@@]12C[C@H]3C(=O)N/C(=C\c4cnc[nH]4)C(=O)N3[C@@H]1Nc1ccccc12`: the Potency result in assay [1], in [2], in assay [3], in assay [4], in [5] and in assay [6] was “inactive” in each case. Besides, the Potency result in [7], in [8], in assay [9] and in assay [10] was “inactive” throughout.
